According to publication PMC4552634, “A New Set of Chemical Starting Points with Plasmodium falciparum Transmission-Blocking Potential for Antimalarial Drug Discovery” (PLoS ONE, 2015):
About 3,200 (25%) of roughly 13,000 compounds showed an effect of 50% or more. The list shows a part of the results.

These compounds were tested on P. falciparum stage V gametocytes. Details: 48 h, 5 µM; inhibitor.
Design: BacTiter-Glo ATP luminescence viability of purified stage V gametocytes in 384-well plates, per cent inhibition versus DMSO

First: CN(C)CCN(C)Cc1ccc(-c2ccc(NS(=O)(=O)c3cccc4cccnc34)cc2)cc1 [TCMDC-136474]
Second: Cc1cccc2nc(-c3ccc(-c4ccc(CNCCNC(=O)c5ccnn5C)cc4)cc3)[nH]c12.O=C(O)C(F)(F)F [TCMDC-133017]
The “% Inhibition” value of the first is lower: 21.58% for the first, 85.49% for the second.

First: CCn1cc(C=C2Oc3c(ccc(O)c3CN3CCCCC3)C2=O)c2cc(OC)ccc21 [TCMDC-124887]
Second: COc1ccc(-c2cc3ncnc(N4CCN(CCN5CCCC5)CC4)c3s2)cc1 [TCMDC-125055]
The “% Inhibition” value of the first is higher: 12.33% for the first, -2.838% for the second.

First: CCCNCc1ccc(-c2ccc(CN(CCOC)C(=O)CCC(=O)c3ccc(OC)c(F)c3)cc2)nc1 [TCMDC-141537]
Second: CCCNCc1ccc(-c2ccc(CN(CCOC)C(=O)CCc3ccc(OC)cc3)cc2)nc1 [TCMDC-141539]
The “% Inhibition” value of the first is higher: 97.99% for the first, 54.14% for the second.

First: Cc1cc(NC(=O)NCCN2CCC(NS(=O)(=O)c3ccccc3F)CC2)c2ccccc2n1 [TCMDC-136137]
Second: Cc1cc(OCCCN2CCC(NS(=O)(=O)c3ccc(C(F)(F)F)cc3)CC2)c2ccccc2n1 [TCMDC-136277]
The “% Inhibition” value of the first is higher: 1.757% for the first, -32.21% for the second.

Compared with CCOC(=O)c1[nH]c(-c2cc(Cl)nc(Cl)c2)nc1NC(=S)NCc1ccc(NS(C)(=O)=O)cc1 [TCMDC-138899], Cc1cccc2nc(-c3cccc(-c4ccc(CNCCNC(=O)c5ccnn5C)cc4)c3)[nH]c12.O=C(O)C(F)(F)F [TCMDC-133007] is higher in “% Inhibition” value: -31.28% for the first, 31.89% for the second.

Going from CC(=O)c1nccc(C)c1N [TCMDC-139307] to Cc1cccc(OCCCCON2C(N)=NC(N)=NC2(C)C)c1C [TCMDC-131662], the “% Inhibition” value rises from -14.24% to 9.727%.

Going from CN1CCC(Oc2cc(NC(=O)Nc3ccc(-c4ccncc4)c(Cl)c3)ccc2Cl)CC1 [TCMDC-139205] to COc1ccc(NC(=O)/C=C/c2ccc(Cl)c(Cl)c2)cc1N1CCN(C)CC1 [TCMDC-139042], the “% Inhibition” value falls from 28.36% to -34.01%.

Compared with O=C(CCCCCNC(=O)c1ccc(O)c(-c2ccc(Cl)c(Cl)c2)c1)NCc1cccc(C(F)(F)F)c1 [TCMDC-140831], Cc1cccc2nc(-c3ccc(-c4cccc(CNCCNC(=O)c5ccnn5C)c4)cc3)[nH]c12.O=C(O)C(F)(F)F [TCMDC-133011] is higher in “% Inhibition” value: 18.4% for the first, 85.89% for the second.

First: O=C(Nc1ccsc1)Nc1cccc(-c2ccc(-c3nc4ccc(C(F)(F)F)cc4[nH]3)cc2)c1 [TCMDC-133210]
Second: Cc1cccc2nc(-c3cccc(-c4cccc(CNCCNC(=O)c5ccnn5C)c4)c3)[nH]c12.O=C(O)C(F)(F)F [TCMDC-133005]
The “% Inhibition” value of the first is lower: -6.282% for the first, -4.375% for the second.

Going from CNCCCn1c(N(C)C)nc2cc(-n3cnc4cc(-c5ccc(Cl)cc5)sc4c3=O)ccc21 [TCMDC-138914] to COc1ccc(-c2cc3ncn(CC(=O)N4CCN(c5cccc(OC)c5)CC4)c(=O)c3s2)cc1 [TCMDC-125255], the “% Inhibition” value rises from 43.83% to 66.27%.

Going from CN1CCN(C(=O)CN2CCC3(CCC2=O)NC(=O)c2ccccc2O3)CC1 (stereo not drawn) [TCMDC-125378] to CC(=O)Nc1ccc(CN2CCCN(c3cc(NC(=O)c4cccc(C)c4)ccn3)CC2)cc1 [TCMDC-134980], the “% Inhibition” value rises from -32.42% to 8.133%.

First: CC(=O)N/N=C/[C@H](CCc1ccccc1)NC(=O)[C@H](CC(C)C)NC(=O)c1ccc(F)cc1 [TCMDC-135965]
Second: Cc1cccc2nc(-c3ccc(-c4cccc(CNCCNC(=O)c5ccnn5C)c4)s3)[nH]c12.O=C(O)C(F)(F)F [TCMDC-133015]
The “% Inhibition” value of the first is higher: 1.649% for the first, -0.5354% for the second.

First: CC[C@H](NC(=O)c1c(N)c(-c2sccc2Cl)nc2ccccc12)c1ccccc1 [TCMDC-141650]
Second: COc1ccc(-n2nc(C)c3c2NC(=O)CC3c2ccccc2OCc2ccccc2F)cc1 (stereo not drawn) [TCMDC-124907]
The “% Inhibition” value of the first is higher: 17.42% for the first, 2.012% for the second.

Compared with O=[N+]([O-])c1cccc(CNCC2CCN(CCc3ccccc3)CC2)c1 [TCMDC-141210], COc1ccc2nccc([C@@H](O)CN3CCC(NC(=O)c4cc5cccnc5[nH]4)CC3)c2c1 [TCMDC-140768] is higher in “% Inhibition” value: 2.081% for the first, 6.193% for the second.

First: COc1cccc(Nc2nc(C)cc(Nc3cccc(C#N)c3)n2)c1 [TCMDC-133448]
Second: COc1cccc(Nc2nc(Nc3cccc(C#N)c3)cc(C(F)(F)F)n2)c1 [TCMDC-133462]
The “% Inhibition” value of the first is higher: 4.259% for the first, -24.01% for the second.

First: Fc1ccc(Nc2n[nH]c(CNC3CCN(Cc4ccc(Cl)c(Cl)c4)CC3)n2)cc1 [TCMDC-138655]
Second: Fc1cccc(Nc2nc(NCc3ccc(Cl)c(Cl)c3)nc(Nc3cccc(F)c3)n2)c1 [TCMDC-135139]
The “% Inhibition” value of the first is lower: -23.76% for the first, 55.91% for the second.

Going from Fc1cccc(Nc2nc(NCCc3ccc(Cl)cc3)nc(Nc3cccc(F)c3)n2)c1 [TCMDC-135141] to Fc1cccc(Nc2nc(NCc3ccc4ccsc4c3)nc(Nc3cccc(F)c3)n2)c1 [TCMDC-135140], the “% Inhibition” value rises from 40.3% to 55.41%.

First: Cc1nc(-c2cccc(Nc3nccc(NCC(O)c4cccc(F)c4)n3)c2)cs1 (stereo not drawn) [TCMDC-136571]
Second: COc1ccc(CNc2nc(Nc3cccc(C#N)c3)nc(Nc3cccc(C#N)c3)n2)cc1Cl [TCMDC-138547]
The “% Inhibition” value of the first is lower: -23.01% for the first, 52.56% for the second.

First: FC(F)(F)Oc1cccc(CNc2noc(-c3sccc3Br)n2)c1 [TCMDC-134186]
Second: Cc1cccc2nc(-c3ccc(-c4ccc(CNCCNC(=O)c5ccnn5C)cc4)s3)[nH]c12.O=C(O)C(F)(F)F [TCMDC-133009]
The “% Inhibition” value of the first is lower: 1.419% for the first, 4.683% for the second.

Compared with CC(C)n1ncc2c(C(=O)Nc3ccc(C#N)c(Cl)c3)cc(C3CC3)nc21 [TCMDC-125244], COc1ccc(CCNC(=O)c2cnc3c(c2)nc(-c2cnc(-c4ccccc4)[nH]2)n3CCc2cnc[nH]2)cc1 [TCMDC-139689] is lower in “% Inhibition” value: -17.87% for the first, -21.36% for the second.

Compared with CS(=O)(=O)CCNCc1ccc(-c2ccc3ncnc(Nc4ccc(OCc5ccccc5)c(Cl)c4)c3c2)o1 [TCMDC-138467], COc1cc(OCCCCCCON2C(N)=NC(N)=NC2(C)C)cc(OC)c1OC [TCMDC-131371] is lower in “% Inhibition” value: 19.81% for the first, 3.006% for the second.
